The text below walks through data of the supplement of paper PMC7411054.

Counter-ions that a name gives are not always drawn.

Conditions in all cases: treatment time: 24 h
Experiment [1] concerns A549-ACTB-RAB5A. Put plainly: lowest phenotypically active concentration; higher = less potent. The method in brief: (§1)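 Fifteen gene-edited A549, HepG2 and WPMY1 reporter lines (BFP segmentation plus GFP and RFP/FusionRed markers) were treated at 0.3, 1, 3 or 9 µM for 24 h, four wells each, then imaged live. Live-cell features per well were normalised to DMSO control wells. Deviation required ≥3 of 4 wells beyond the 95th percentile of DMSO Euclidean distances, and reproducibility required median replicate Pearson correlation above the 95th percentile of non-replicates. Phenotypic activity needed both criteria.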

In experiment [2] the test system is A549-CANX-COX4. The description is as above. The method in brief: as §1
In experiment [3] the test system is A549-GM130-SQSTM1. The experiment is described as above. The method in brief:
as §1

For experiment [4], the system named is A549-TP53BP1-CLTA. The description is as above. In short, it runs like this: as §1
Experiment [5] concerns A549-TUBA1B-RELA. The description is as above. The method in brief: as §1
The test system of experiment [6] is A549-ACTB-RAB5A. Put plainly: phenotypically active (imaging signature differs from DMSO and reproducible) at any of 0.3-9 uM (binary (1 = active, 0 = inactive)); higher = active. The method in brief: as §1
Experiment [7] concerns A549-CANX-COX4. Described as above. In short, it runs like this:
as §1

For experiment [8], the system named is A549-GM130-SQSTM1. The description is as above. The method in brief: as §1
In experiment [9] the test system is A549-TP53BP1-CLTA. The experiment is described as above. The method in brief:
as §1

In experiment [10] the test system is A549-TUBA1B-RELA. The experiment is described as above. The method in brief:
as §1

Experiment [11] relates to HepG2-ACTB-RAB5A. The experiment is described as above. The method in brief:
as §1

The subject of experiment [12] is HepG2-CANX-COX4. The description is as above. In short, it runs like this: as §1
In experiment [13] the test system is HepG2-GM130-SQSTM1. Described as above. In short, it runs like this:
as §1

Experiment [14] relates to HepG2-TP53BP1-CLTA. Described as above. In short, it runs like this: as §1
Experiment [15] relates to HepG2-TUBA1B-RELA. The description is as above. The method in brief:
as §1

For experiment [16], the system named is WPMY1-ACTB-RAB5A. Described as above. The method in brief: as §1
Experiment [17] has as its system WPMY1-CANX-COX4. Described as above. In short, it runs like this: as §1
Experiment [18] deals with WPMY1-GM130-SQSTM1. Described as above. In short, it runs like this: as §1
Experiment [19] relates to WPMY1-TP53BP1-CLTA. The experiment is described as above. In short, it runs like this:
as §1

Experiment [20] has as its system WPMY1-TUBA1B-RELA. The description is as above. In short, it runs like this: as §1

For `C/C=C1\NC(=O)[C@H]2CSSCCC=C[C@H](CC(=O)N[C@H](C(C)C)C(=O)N2)OC(=O)[C@H](C(C)C)NC1=O`, the “lowest phenotypically active concentration” value in experiment [1], in experiment [2], in [3], in experiment [4] and in experiment [5] was not above 0.3 µM each time. Also, the phenotypically active in experiment [6], in [7], in experiment [8], in [9], in [10] and in experiment [11] was 1 (active) each time. Moreover, the phenotypically active in experiment [12], in experiment [13], in experiment [14], in [15], in experiment [16] and in experiment [17] was 1 (active) in each case. Moreover, the phenotypically active in experiment [18], in [19] and in experiment [20] was 1 (active) throughout.

As to `CN(C)C1CCN(C(=O)c2ccc(NC(=O)Nc3ccc(-c4nc(N5CCOCC5)nc(N5CCOCC5)n4)cc3)cc2)CC1`, the “lowest phenotypically active concentration” value in [1], in experiment [2], in [3], in [4] and in [5] was not above 0.3 µM throughout. Further, the phenotypically active in [6], in [7], in experiment [8], in experiment [9], in experiment [10] and in [11] was 1 (active) each time. The phenotypically active in experiment [12], in [13], in experiment [14], in [15], in experiment [16] and in [17] was 1 (active) each time. The phenotypically active in experiment [18], in [19] and in experiment [20] was 1 (active) in each case.

With `Cc1noc(C)c1-c1cc(O)cc(C(O)c2ccccc2)c1` (stereo not given), the “lowest phenotypically active concentration” value was determined as 1 µM in experiment [1]; 9 µM in experiment [2]; 3 µM in experiment [3]; 3 µM in experiment [4]; 3 µM in experiment [5]. In addition, the phenotypically active in experiment [6], in experiment [7], in [8], in [9], in experiment [10] and in [11] was 1 (active) in each case. Also, the phenotypically active in experiment [12], in [13], in experiment [14], in [15], in [16] and in experiment [17] was 1 (active) throughout. The phenotypically active in experiment [18], in experiment [19] and in [20] was 1 (active) each time.

On to `COc1cc2c(cc1-c1c(C)noc1C)ncc1[nH]c(=O)n([C@H](C)c3ccccn3)c12` [I-BET 151 dihydrochloride], for which the “lowest phenotypically active concentration” value in [1] stood at 1 µM; in [2], 3 µM; in experiment [3] it was 1 µM; in experiment [4], 3 µM; in experiment [5] it was 1 µM. Besides, the phenotypically active in experiment [6], in [7], in experiment [8], in experiment [9], in experiment [10] and in experiment [11] was 1 (active) each time. In addition, the phenotypically active in experiment [12], in experiment [13], in experiment [14], in [15], in experiment [16] and in experiment [17] was 1 (active) in each case. For the same molecule, the phenotypically active in [18], in [19] and in [20] was 1 (active) each time.

As to `CC1=C(C(=O)Nc2cc3cn[nH]c3cc2F)C(c2ccc(C(F)(F)F)cc2)CC(=O)N1` (stereo not given), the “lowest phenotypically active concentration” value was not above 0.3 µM in experiment [1]; 1 µM in experiment [2]; 1 µM in [3]; not above 0.3 µM in experiment [4]; not above 0.3 µM in experiment [5]. Besides, the phenotypically active in [6], in experiment [7], in [8], in [9], in experiment [10] and in [11] was 1 (active) in each case. Also, the phenotypically active in [12], in [13], in experiment [14], in experiment [15], in [16] and in [17] was 1 (active) throughout. In addition, the phenotypically active in [18], in experiment [19] and in [20] was 1 (active) in each case.

Take `Cc1ccc(C(=O)N(CCCN)[C@@H](c2oc3cc(Cl)ccc3c(=O)c2Cc2ccccc2)C(C)C)cc1`: the “lowest phenotypically active concentration” value in experiment [1], in [2], in experiment [3], in experiment [4] and in [5] was not above 0.3 µM throughout. The phenotypically active in experiment [6], in experiment [7], in [8], in experiment [9], in experiment [10] and in experiment [11] was 1 (active) each time. The phenotypically active in experiment [12], in experiment [13], in experiment [14], in [15], in experiment [16] and in experiment [17] was 1 (active) in each case. For the same molecule, the phenotypically active in [18], in experiment [19] and in experiment [20] was 1 (active) in each case.
